According to PubChem BioAssay (NCI):
Several values for one entry are separate records, joined by “and”; a condition that tells them apart may be missing. Identical values can stand only once. About 83,000 compounds went through this panel and 20% of them were active in at least one assay; those are over-represented in the sample as a whole.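 Cells were grown in 96-well plates and exposed to the test compound at a single concentration for 48 hours; results are reported as percent growth, with values below 10 considered active.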 Activity calls are given as the source filed them.

Legend:
Experiment in all cases: NCI-60 one-dose screen, 48 h (100 = growth as untreated, 0 = no growth, -100 = all killed)
Details in all cases: 10 µM unless noted
NCI-H23 lung = tested on: NCI-H23 lung
NCI-H226 lung = tested on: NCI-H226 lung
NCI-H322M lung = tested on: NCI-H322M lung
HOP-62 NSCLC = tested on: HOP-62 NSCLC
NCI-H460 lung = tested on: NCI-H460 lung
HOP-92 NSCLC = tested on: HOP-92 NSCLC
NCI-H522 lung = tested on: NCI-H522 lung
A549/ATCC NSCLC = tested on: A549/ATCC NSCLC
786-0 renal = tested on: 786-0 renal
COLO 205 colon = tested on: COLO 205 colon

| Compound | growth (NCI-H23 lung) | growth (NCI-H226 lung) | growth (NCI-H322M lung) | growth (HOP-62 NSCLC) | growth (NCI-H460 lung) | growth (HOP-92 NSCLC) | growth (NCI-H522 lung) | growth (A549/ATCC NSCLC) | growth (786-0 renal) | growth (COLO 205 colon) |
| --- | --- | --- | --- | --- | --- | --- | --- | --- | --- | --- |
| CCNC(=O)Nc1ccc(-c2nc3c(c(N4CCOC[C@@H]4C)n2)CCN(C2COC2)C3)cc1 | 50.8% (inactive) and 20.1% (inactive) | 19.7% (inactive) and -3.42% (active) | 39.3% (inactive) and 12.1% (inactive) | 43.3% (inactive) and 0.37% (active) | 25.7% (inactive) and 14.3% (inactive) | -6.36% (active) and -16.3% (active) | 24.1% (inactive) and 6.99% (active) | 44.3% (inactive) and 2.19% (active) | 36.6% (inactive) and 5.36% (active) | 28.4% (inactive) and 3.31% (active) |
| CC(C)Cc1ccc(C(C)C(=O)NCc2ccc(Cn3c(=O)sn(CCCCl)c3=O)cc2)cc1 (stereo not given) | 96.7% (inactive) and -59.1% (active) | 106% (inactive) and 32.6% (inactive) | 101% (inactive) and 73.9% (inactive) | 105% (inactive) and -38.5% (active) | 105% (inactive) and 40.2% (inactive) | 105% (inactive) and -77.6% (active) | 85.5% (inactive) and -52.3% (active) | 101% (inactive) and -20.1% (active) | 101% (inactive) and -71.6% (active) | 66.8% (inactive) and -65% (active) |
| CC(CN=Cc1ccccc1O)N=Cc1ccccc1O (stereo not given) | 101% (inactive) and 102% (inactive) | 92.6% (inactive) and 91.4% (inactive) | 79.2% (inactive) and 113% (inactive) | 98.9% (inactive) and 104% (inactive) | 107% (inactive) and 100% (inactive) | 85.4% (inactive) | 75.7% (inactive) and 106% (inactive) | 107% (inactive) and 117% (inactive) | 104% (inactive) and 109% (inactive) | 98.5% (inactive) |
| CO/N=C/C=C\C(=O)N/C=C/C[C@H]1/C=C/[C@H](O)/C=C\C=C\c2cccc(O)c2C(=O)O1 | 61.4% (inactive) and 54.8% (inactive) | -81.9% (active) and -73.8% (active) | 42.8% (inactive) and 51.7% (inactive) | 19.5% (inactive) and 17.4% (inactive) | 16.9% (inactive) and 8.82% (active) | 23.9% (inactive) and -9.99% (active) | 28.1% (inactive) and 15% (inactive) | 18.1% (inactive) and 12% (inactive) | 24.2% (inactive) and 18.7% (inactive) | 15.2% (inactive) and 14.3% (inactive) |
| NCCSC(C[N+](=O)[O-])c1ccccc1Cl (stereo not given) | 95.6% (inactive) | 99.1% (inactive) | 91.7% (inactive) | 106% (inactive) | 98.2% (inactive) | 102% (inactive) | 66.6% (inactive) | -26.9% (active) | 101% (inactive) | 99.2% (inactive) |
| CCN(CC)CCC(CNc1c2ccc([N+](=O)[O-])cc2nc2cc(OC)c(OC)cc12)c1ccccc1 (stereo not given) | -86.4% (active) and -71.3% (active) | -65.3% (active) and -61.1% (active) | -39.9% (active) and -76.5% (active) | -9.52% (active) and -86.4% (active) | 6.85% (active) and -100% (active) | -42.2% (active) | -45% (active) and -79.4% (active) | -6.05% (active) and -93.9% (active) | -74.2% (active) and -91.6% (active) | -49.7% (active) and -100% (active) |
| Cc1cc(C)c(N)c(Br)c1 | 101% (inactive) and 83.8% (inactive) | 106% (inactive) | 130% (inactive) and 105% (inactive) | 92.6% (inactive) and 165% (inactive) | 114% (inactive) and 101% (inactive) | 82.2% (inactive) | 95.2% (inactive) and 87.9% (inactive) | 104% (inactive) and 106% (inactive) | 102% (inactive) and 93.6% (inactive) | 102% (inactive) and 105% (inactive) |
| O=[N+]([O-])c1ccccc1N(S(=O)(=O)c1ccccc1)S(=O)(=O)c1ccccc1 | 106% (inactive) and 95.9% (inactive) | 113% (inactive) and 91.2% (inactive) | 90% (inactive) and 95% (inactive) | 118% (inactive) and 119% (inactive) | 108% (inactive) and 114% (inactive) | 92.8% (inactive) and 101% (inactive) | 94.7% (inactive) and 87.3% (inactive) | 91.3% (inactive) and 80.2% (inactive) | 109% (inactive) | 129% (inactive) and 117% (inactive) |
| Oc1nc(NCCc2ccccc2)sc1/C=C1\C=Nc2ncccc21 | 2.96% (active) and 9.1% (active) | 22.4% (inactive) and 3.3% (active) | 19.6% (inactive) and 5.21% (active) | -2.98% (active) and 19.9% (inactive) | 15.1% (inactive) and 14.1% (inactive) | 11.8% (inactive) and -9.73% (active) | 4.33% (active) and 26.6% (inactive) | 8.14% (active) and 19.1% (inactive) | 19.7% (inactive) and 9.01% (active) | -6.84% (active) and 4.78% (active) |
| Clc1ccc(NC(Nc2ccc(Cl)cc2)C(Cl)(Cl)Cl)cc1 | 78.1% (inactive) and 96.5% (inactive) | 107% (inactive) and 96.8% (inactive) | 81.4% (inactive) and 104% (inactive) | 61.3% (inactive) and 86.3% (inactive) | 93.9% (inactive) and 105% (inactive) | 105% (inactive) | 71.2% (inactive) and 72.1% (inactive) | 80.9% (inactive) and 92.3% (inactive) | 68.5% (inactive) and 93.6% (inactive) | 129% (inactive) and 101% (inactive) |
| CCN(CC)C(=S)SSC(=S)N(CC)CC | 91% (inactive) and 111% (inactive) | 86.5% (inactive) and 104% (inactive) | 84.8% (inactive) and 102% (inactive) | 82.1% (inactive) and 88.7% (inactive) | 62.4% (inactive) and 111% (inactive) | 90.4% (inactive) and 110% (inactive) | 58.1% (inactive) and 88.8% (inactive) | 85.5% (inactive) | 91.2% (inactive) and 91.7% (inactive) | 82.9% (inactive) and 106% (inactive) |
| CC(=O)Nc1cccc2c1CCCC2 | 98% (inactive) and 96.3% (inactive) | 98.9% (inactive) and 98.7% (inactive) | 113% (inactive) and 98% (inactive) | 91.8% (inactive) and 84% (inactive) | 101% (inactive) and 111% (inactive) | 96.5% (inactive) and 80.8% (inactive) | 68.7% (inactive) and 75.3% (inactive) | 63.6% (inactive) and 88.1% (inactive) | 95.8% (inactive) and 96.6% (inactive) | 109% (inactive) and 101% (inactive) |
| COc1cc2c(c(OC)c1OC)-c1ccc(OC)c(=O)cc1[C@@H](NC(C)=O)CC2 | 24.4% (inactive) and 29.4% (inactive) and 12.6% (inactive) | 33.9% (inactive) and 13.1% (inactive) and 31% (inactive) | 47.7% (inactive) and 32.9% (inactive) and 36.1% (inactive) | 31.2% (inactive) and 24.6% (inactive) and 20% (inactive) | 4.46% (active) and 1.09% (active) and 2.92% (active) | 57.9% (inactive) and 14% (inactive) and 2.37% (active) | 15.4% (inactive) and -6.78% (active) and -64.2% (active) | 12.3% (inactive) and 44.9% (inactive) | 17.5% (inactive) and 9.25% (active) and 15.4% (inactive) | -36.4% (active) and 3.13% (active) and -47.6% (active) |
| CCN(CC)CCCC(C)N(Cc1ccccc1)CC(O)c1ccc(Cl)cc1 (stereo not given) | 106% (inactive) and 101% (inactive) | 98.9% (inactive) and 110% (inactive) | 114% (inactive) and 98% (inactive) | 97.3% (inactive) and 92.8% (inactive) | 101% (inactive) and 116% (inactive) | 71.7% (inactive) and 95.2% (inactive) | 107% (inactive) and 89.8% (inactive) | 103% (inactive) and 96.7% (inactive) | 108% (inactive) and 96.8% (inactive) | 103% (inactive) and 111% (inactive) |
